The source of these data is PubChem BioAssay (NCATS).

Inconclusive results are not listed. The source made the active and inactive calls. Unless noted, calls follow the shape of the dose curve; as a rule, active = well fitted inhibition curve with a large enough effect; inconclusive = small, poorly fitted or top-dose-only effect; inactive = flat fitted curve, though single readings scatter.

The nature of test [1]: qHTS drug screen for cell cycle checkpoint inhibitors in PARPi-resistant BRCA-mutant ovarian cancer cell lines. (AID 1963452; calls by dose curve). To be noted: PEO1/OlaR viability, CellTiter-Glo luminescence, 96 h, stronger effect = lower value. An outline of the steps: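 PEO1, PEO4 and PEO1/OlaR ovarian cancer cells, 600 per well, exposed 96 h at 37C to a dilution series. Viability read by CellTiter-Glo luminescence, normalized to DMSO and empty wells; activity summarized as Z-AUC.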

The nature of test [2]: qHTS for identification of novel therapeutic agents for treatment of microphthalmiaassociated transcription factor (MiT) renal cell carcinoma (RCC) (AID 1963991). Particulars: CellTiter-Glo, 48 h, stronger effect = lower value. The gist of the method: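 Curves over 11 concentrations were fitted to CellTiter-Glo luminescence, scaled between empty wells (0%) and DMSO (100%) viability. Cells were UOK109, UOK124 and UOK145 TFE3-fusion RCC lines at 500/well, exposed 48 hours at 37 C.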

The nature of test [3]: qHTS profiling for inhibitors of Plasmodium falciparum proliferation (AID 504749).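 Also: 0% = DMSO vehicle and full inhibition = artemisinin control; nearly all actives have a fitted effect of over 60% in size.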 Particulars: P. falciparum in erythrocytes, SYBR Green DNA, 72 h. The gist of the method: (§1)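 Readout was DNA-dye fluorescence from lysed cultures, ex 485/em 535 nm. Parasitized red cells had grown 72 h with compound; data scaled between 0.29 uM artemisinin and DMSO wells and corrected using vehicle-only plates.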

The subject of test [4] is 3D7. The description is as above. Particulars: P. falciparum in erythrocytes, SYBR Green DNA, 72 h; series mostly up to 28.7 µM. The gist of the method: as §1
Test [5] deals with 7G8. Described as above. To be noted: P. falciparum in erythrocytes, SYBR Green DNA, 72 h; series mostly up to 28.7 µM. An outline of the steps:
as §1

The subject of test [6] is AA1029. The description is as above. To be noted: P. falciparum in erythrocytes, SYBR Green DNA, 72 h; series mostly up to 28.7 µM. The gist of the method: as §1
Test [7] relates to AS120. The test is described as above. Particulars: P. falciparum in erythrocytes, SYBR Green DNA, 72 h; series mostly up to 28.7 µM. An outline of the steps:
as §1

Test [8] deals with ATS189. The test is described as above. To be noted: P. falciparum in erythrocytes, SYBR Green DNA, 72 h; series mostly up to 28.7 µM. An outline of the steps: as §1
Test [9] has as its system ATS95. The description is as above. To be noted: P. falciparum in erythrocytes, SYBR Green DNA, 72 h; series mostly up to 28.7 µM. The gist of the method:
as §1

Test [10] relates to C2A. The test is described as above. Particulars: P. falciparum in erythrocytes, SYBR Green DNA, 72 h; series mostly up to 28.7 µM. An outline of the steps: as §1
The subject of test [11] is CP185. Described as above. To be noted: P. falciparum in erythrocytes, SYBR Green DNA, 72 h; series mostly up to 28.7 µM. An outline of the steps: as §1
Test [12] concerns CP191. The test is described as above. Particulars: P. falciparum in erythrocytes, SYBR Green DNA, 72 h; series mostly up to 28.7 µM. An outline of the steps: as §1
The subject of test [13] is CP192. The description is as above. To be noted: P. falciparum in erythrocytes, SYBR Green DNA, 72 h; series mostly up to 28.7 µM. An outline of the steps: as §1
For test [14], the system named is CP194. The description is as above. Particulars: P. falciparum in erythrocytes, SYBR Green DNA, 72 h; series mostly up to 28.7 µM. The gist of the method:
as §1

The test system of test [15] is CP201. The test is described as above. Particulars: P. falciparum in erythrocytes, SYBR Green DNA, 72 h; series mostly up to 28.7 µM. An outline of the steps:
as §1

Setting [16] is: measured here: PEO1 parental Z-AUC.
Where [17] appears, read: TFE3-RCC UOK109 viability, measured here: UOK109 Z-AUC.
The mark [18] stands for this setting: TFE3-RCC viability, measured here: UOK124 Z-AUC.
Setting [19] is: TFE3-RCC viability, measured here: UOK145 Z-AUC.
Setting [20] is: at 28.7 µM (top of the series), parasite line A.
Where [21] appears, read: at 28.7 µM (top of the series), parasite line B.

Regarding `OC(CCN1CCCCC1)(c1ccccc1)C1CC2C=CC1C2` (stereo unspecified), the Z-AUC in test [1] was -0.614 (inactive); in test [1] (setting [16]), -0.36; in [1] (measured here: PEO4 Z-AUC), -0.607. Further, the z-score in test [2] (setting [17]) was 0.676; in [2] (setting [18]), 0.56; in [2] (setting [19]) it was 0.997.

For the compound `CNC[C@H](O)c1cccc(O)c1`, the results for the Z-AUC in [1], in [1] (setting [16]) and in test [1] (measured here: PEO4 Z-AUC) were 0.649 (inactive), 0.723 and 0.496, respectively. The activity, negative = inhibition in test [3] (setting [20]) was 6.65% (inactive); in test [3] (setting [21]), -11% (inactive). Moreover, the Potency result in test [4], in test [5], in test [6], in test [7], in test [8] and in test [9] was “inactive” in each case. Further, the Potency entry in test [10], in test [11], in test [12], in test [13] and in test [14] was “inactive” throughout. For the same compound, in test [15], the compound was classed as inactive.

Consider `CCC(C)N(C)C(=O)c1cc2ccccc2c(-c2ccccc2Cl)n1` (stereo unspecified), for which the Z-AUC in [1] was -0.72 (inactive); in [1] (setting [16]) it was -0.771; in [1] (measured here: PEO4 Z-AUC) it was -0.805. Also, the z-score was 0.652 in [2] (setting [17]), 0.425 in test [2] (setting [18]) and -0.135 in test [2] (setting [19]).

With `CC(C[N+](C)(C)C)OC(N)=O` (stereo unspecified), the Z-AUC in test [1] is 1.18 (inactive); in test [1] (setting [16]), 1.37; in test [1] (measured here: PEO4 Z-AUC), 1.64. Further, the activity, negative = inhibition was 8.36% (inactive) in test [3] (setting [20]) and 9.26% (inactive) in [3] (setting [21]). Further, the Potency result in test [4], in [5], in [6], in test [7], in test [8] and in [9] was “inactive” throughout. For the same compound, the Potency entry in test [10], in test [11], in test [12], in test [13] and in [14] was “inactive” in each case. In addition, the compound was called inactive in [15].

As to `NC(=O)c1ccc(-c2nc(-c3ccc4c(c3)OCO4)c(-c3ccccn3)[nH]2)cc1`, the figures for the Z-AUC in [1], in test [1] (setting [16]) and in test [1] (measured here: PEO4 Z-AUC) were 0.53 (inactive), 1.15 and 0.909, respectively. The z-score came out at 0.874 in test [2] (setting [17]), 1.69 in test [2] (setting [18]) and 0.197 in [2] (setting [19]).

Take `Nc1nc2c(ncn2COCCO)c(=O)[nH]1`: the Z-AUC was -0.761 (inactive) in test [1], -0.588 in test [1] (setting [16]) and -0.538 in [1] (measured here: PEO4 Z-AUC). Also, the z-score in test [2] (setting [17]) worked out at 0.456; in test [2] (setting [18]), 1.73; in test [2] (setting [19]), 0.51. Further, the activity, negative = inhibition in test [3] (at 12.8 µM (top of the series), parasite line A) was 8.65% (inactive); in [3] (at 12.8 µM (top of the series), parasite line B), -5.76% (inactive). In addition, the Potency result in [4], in [5], in test [6], in [7], in test [8] and in test [9] was “inactive” each time. Moreover, the Potency result in [10], in test [11], in test [12], in [13] and in [14] was “inactive” in each case. For the same compound, the compound was classed as inactive in test [15].

With `O=C1CCc2cc(OCCCCc3nnnn3C3CCCCC3)ccc2N1`, the Z-AUC is -1.35 (inactive) in test [1], -0.972 in test [1] (setting [16]) and -0.778 in [1] (measured here: PEO4 Z-AUC). In addition, the z-score was found to be 0.489 in test [2] (setting [17]), 0.136 in test [2] (setting [18]) and 0.331 in test [2] (setting [19]). Moreover, the Potency entry in test [4], in [5], in [9], in test [12], in [13] and in [14] was “inactive” in each case. Further, the call in [15] was inactive.

Turning to `CC(C)OC(=O)C1=CN(C(=O)c2ccc(F)c(F)c2)CC(C)(C)c2c1[nH]c1ccccc21`, the results for the Z-AUC in [1], in test [1] (setting [16]) and in [1] (measured here: PEO4 Z-AUC) were -0.655 (inactive), 1.12 and 0.385, respectively. Also, the z-score is 0.178 in test [2] (setting [17]), 0.0335 in test [2] (setting [18]) and -0.0962 in test [2] (setting [19]).
